JMJD2A Tudor inh: JMJD2A Tudor domain (human) inhibition | AlphaScreen JMJD2A-Tudor / H3K4me3 peptide binding | hit rate 4.4% among 390,000 | Potency, µM (titrated, usually from 114 µM), for inactives: at the highest dose activity change, negative = inhibition, actives largely listed as inhibitors | O75164 | AID 504339; further: on the % scale 0 is the no-effect control and ±100 the full control effect; nearly all actives have a fitted effect of over 50% in size
G9a inh: blocks human histone lysine methyltransferase G9a. Q96KQ7. G9a H3K9 monomethylation, AlphaScreen, 2 h. Potency, µM (top dose mostly 102 µM), for the others: top-dose activity, negative = inhibition, most hits filed as inhibitors. hit rate 8.8% among 350,000. AID 504332; further: on the % scale 0 is the no-effect control and ±100 the full control effect; nearly all actives have a fitted effect of over 75% in size
Target sequence (Q96KQ7 913-1193 limits assumed): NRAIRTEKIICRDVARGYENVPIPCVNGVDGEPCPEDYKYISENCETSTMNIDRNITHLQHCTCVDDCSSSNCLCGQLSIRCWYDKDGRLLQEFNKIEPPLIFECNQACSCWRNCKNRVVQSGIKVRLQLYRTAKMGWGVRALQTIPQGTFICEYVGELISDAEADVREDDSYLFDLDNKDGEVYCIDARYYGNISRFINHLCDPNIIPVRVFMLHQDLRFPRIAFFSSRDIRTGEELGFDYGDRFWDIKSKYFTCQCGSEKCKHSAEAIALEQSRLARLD
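AlphaScreen detection with an anti-monomethyl H3K9 antibody quantified product after a 2 h room-temperature reaction containing 500 nM biotinylated H3K9 peptide, 20 µM SAM and 20 nM enzyme, which had been preincubated 15 min with compound.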
HP1b binding inh: blocks HP1-beta chromodomain binding to methylated histone tails; AID 540317; hit rate 0.56% among 390,000; Potency, µM (top dose mostly 114 µM), for the others: at the top dose activity change, negative = inhibition, usual class: inhibitors; P83916; AlphaScreen HP1-beta / biotin-H3K9me3 peptide binding; further: nearly all actives have a fitted effect of over 70% in size
Target sequence (P83916 whole entry, looked up): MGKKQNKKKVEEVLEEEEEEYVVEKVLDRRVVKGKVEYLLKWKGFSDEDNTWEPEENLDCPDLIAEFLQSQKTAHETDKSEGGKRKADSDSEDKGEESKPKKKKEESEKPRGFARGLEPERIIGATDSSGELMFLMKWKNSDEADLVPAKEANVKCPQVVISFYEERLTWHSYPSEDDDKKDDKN
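HP1-beta protein (50 nM final) preincubated 30 min at room temperature with biotinylated H3(1-18)K9me3 peptide (50 nM) in PBS pH 7.4, 0.01% Tween-20, then compound added for 30 min. AlphaScreen streptavidin donor/nickel chelate acceptor beads (10 ug/mL final), 30 min dark, luminescence read.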
Sfp PPTase inh: blocks B. subtilis Sfp PPTase activity | Q9F4F7 | Potency, µM, without a hit: largest response in the series, negative = inhibition, hits mostly inhibitors | Biochemical Sfp PPTase activity, qHTS | hit rate 3.5% among 310,000;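 further: the enzyme is Sfp with the accession as filed and its product quenches rhodamine fluorescence; 0% = enzyme reaction without inhibitor and -100% = no enzyme wells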
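Sfp 15 nM + cpd, 15 min RT; start w/ rhodamine-CoA 5 uM, BHQ-2-YbbR 12.5 uM (final); 50 mM Hepes pH 7.6, 10 mM MgCl2, 0.01% NP-40, 0.01% BSA; read 525/598 nm at 0 and 30 min.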
BAZ2B inh: inhibitors of human BAZ2B bromodomain; Potency, µM (titrated, usually from 114 µM), for inactives: at the top dose activity change, negative = inhibition, usual class: inhibitors; hit rate 4.4% among 360,000; Q9UIF8; AlphaScreen BAZ2B-H3K14Ac peptide displacement; further: on the % scale 0 is the no-effect control and ±100 the full control effect; nearly all actives have a fitted effect of over 60% in size
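BAZ2B 50 nM plus b-H3(5-23)K14Ac 50 nM, PBS pH 7.4/0.01% Tween-20, 30 min RT; compound added (max 110 uM), 30 min RT; streptavidin donor/Ni-chelate acceptor beads 10 ug/mL final, 20 min dark; AlphaScreen read.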
Starred values were filed as active, the others as inactive; [ ] = remark or other dose. This is a sample that favours compounds with a hit; in the whole collection about 12% have one here. The call rests on the fitted dose curve; in most records, active means well fitted curve in the direction sought with a large enough effect; inconclusive means small, poorly fitted or top-dose-only effect, or another doubt; inactive means no such curve, though single readings can be large; an effect the other way counts as inactive or inconclusive. Potency means the concentration at half of the fitted maximal effect.

Cc1ccccc1/C=C/C1=NCCN1 was read as JMJD2A Tudor inh 20µM*, G9a inh 30µM*, HP1b binding inh inconclusive and BAZ2B inh inconclusive.
`C/C(=N\Nc1cccc(Cl)c1)c1ccc(-n2ccnc2)cc1` gave JMJD2A Tudor inh inconclusive, G9a inh 7.9µM*, HP1b binding inh 5%, Sfp PPTase inh 2% and BAZ2B inh inconclusive.
COc1ccc(C(C)=O)cc1CSCC(=O)O was read as JMJD2A Tudor inh 0%, G9a inh 0%, HP1b binding inh 11%, Sfp PPTase inh 8% and BAZ2B inh -13%.
Screening CC(C)(CC(=O)O)CC(=O)NCc1c(Cl)cccc1Sc1ccc(Cl)cc1 returned JMJD2A Tudor inh -1%, G9a inh -2%, HP1b binding inh 52%, Sfp PPTase inh 12% and BAZ2B inh -3%.
For O=C1c2ccccc2C(=O)N1Cc1nc(-c2ccccn2)no1 the results were JMJD2A Tudor inh -21%, G9a inh inconclusive, HP1b binding inh 6%, Sfp PPTase inh 4% and BAZ2B inh -30%.
`COc1cccc(NC2=C(C#N)C(=O)NC(c3cccc(OC)c3O)S2)c1` (stereo not given) gave JMJD2A Tudor inh -8%, G9a inh 45µM*, HP1b binding inh 22%, Sfp PPTase inh 25µM* and BAZ2B inh -27%.
CCOCC(=O)Nc1ccc(S(=O)(=O)NCC2CCCO2)cc1 (stereo not given) was read as JMJD2A Tudor inh -19%, HP1b binding inh 30%, Sfp PPTase inh 14% and BAZ2B inh -2%.
`Cc1c([N+](=O)[O-])c(C(=O)Sc2ccc(Br)cc2)nn1C` gave JMJD2A Tudor inh -6%, G9a inh 25µM*, HP1b binding inh 23%, Sfp PPTase inh -2% and BAZ2B inh 18%.
Screening CC1CCN(C(=O)c2cc(Cl)ccc2NC(=O)c2ccco2)CC1 returned JMJD2A Tudor inh 5%, G9a inh -1%, HP1b binding inh 32%, Sfp PPTase inh 9% and BAZ2B inh 2%.
Screening O=C(Cn1cnc2ccccc21)N/N=C/c1cccnc1 returned JMJD2A Tudor inh -13%, G9a inh -21%, HP1b binding inh 36%, Sfp PPTase inh 22% and BAZ2B inh -14%.
For O=C(c1csc2ccccc12)n1cccn1 the results were JMJD2A Tudor inh 3%, G9a inh -12%, HP1b binding inh 31%, Sfp PPTase inh -5% and BAZ2B inh 53%.
Screening COc1ccc(C(=O)N/C(=C\c2cn(S(=O)(=O)N(C)C)c3ccccc23)C(=O)NCCCn2ccnc2)cc1 returned JMJD2A Tudor inh inconclusive, G9a inh 1%, HP1b binding inh 22%, Sfp PPTase inh 13% and BAZ2B inh 32µM*.
For CC(C)(C)c1cc(CCC(=O)NNC(=O)c2ccco2)cc(C(C)(C)C)c1O the results were JMJD2A Tudor inh -9%[57.1 µM], G9a inh 24%[59 µM], HP1b binding inh 53%, Sfp PPTase inh -12% and BAZ2B inh inconclusive.
`COc1ccc(/C=N/Nc2snc(SC)c2C#N)cc1OC` gave JMJD2A Tudor inh inconclusive, G9a inh -11%[0.0925 µM], HP1b binding inh -33%, Sfp PPTase inh inconclusive and BAZ2B inh 45µM*.
Screening CC1=C(C)C(=O)C(CCCCC#CCCCC#CCO)=C(C)C1=O returned JMJD2A Tudor inh 40µM*, G9a inh 19µM*, HP1b binding inh inconclusive, Sfp PPTase inh inconclusive and BAZ2B inh 40µM*.
Screening COc1ccc(CN2C(=O)c3cccnc3C2=O)cc1S(=O)(=O)NC1CCCCC1 returned JMJD2A Tudor inh 21%, G9a inh 6%, HP1b binding inh 32%, Sfp PPTase inh 7% and BAZ2B inh 79µM*.
Screening CCCCC(=O)NC(c1ccccc1)c1ccc2cccnc2c1O (stereo not given) returned JMJD2A Tudor inh -22%, G9a inh 23%, HP1b binding inh 56%, Sfp PPTase inh 19% and BAZ2B inh 40µM*.
COc1ccc(S(=O)(=O)Cc2ccc(C(=O)N3CCN(c4cc(C)ccc4C)CC3)o2)cc1 was read as JMJD2A Tudor inh -23%, G9a inh 0%, HP1b binding inh 14%, Sfp PPTase inh -11% and BAZ2B inh inconclusive.
COc1ccccc1Nc1ccc(Nc2ccccc2OC)nn1 was read as JMJD2A Tudor inh inconclusive, G9a inh 50µM*, HP1b binding inh -17%, Sfp PPTase inh 11% and BAZ2B inh -34%.
`COc1ccc(C(=O)C2CCCN(C(=O)CSC)C2)cc1OC` (stereo not given) gave JMJD2A Tudor inh -11%, G9a inh 71µM*, HP1b binding inh 30%, Sfp PPTase inh 7% and BAZ2B inh 3%.
`CCOC(=O)N1CCC(N2CCN(S(=O)(=O)CC)CC2)CC1` gave JMJD2A Tudor inh 4.5µM*, G9a inh inconclusive, HP1b binding inh inconclusive, Sfp PPTase inh -22% and BAZ2B inh -31%.
Screening O=C(CCc1ccccc1)NNC(=S)NC(=O)c1ccccc1 returned JMJD2A Tudor inh 28µM*, G9a inh 4.5µM*, HP1b binding inh -4%, Sfp PPTase inh inconclusive and BAZ2B inh 2%[57.1 µM].
CCCCCCC(C)n1cc(C(C)=O)c(=O)n(C)c1=O (stereo not given) was read as JMJD2A Tudor inh 10%, G9a inh 10%[59 µM], HP1b binding inh 42%, Sfp PPTase inh 3% and BAZ2B inh 2%.
For Cc1ccc(S(=O)(=O)CCC(=O)N(CCCN2CCOCC2)c2nc3ccccc3s2)cc1 the results were JMJD2A Tudor inh -6%, G9a inh 45µM*, HP1b binding inh 40% and BAZ2B inh -3%.
Screening CC(C)(C)c1ccc(NC(=O)c2ccccc2)c([N+](=O)[O-])c1 returned JMJD2A Tudor inh 50µM*, G9a inh inconclusive, HP1b binding inh inconclusive, Sfp PPTase inh -15% and BAZ2B inh inconclusive.
For CS(=O)(=O)c1ccc(C(=O)N2CCN(S(=O)(=O)c3ccc(C4CCCCC4)cc3)CC2)cc1 the results were JMJD2A Tudor inh -7% and HP1b binding inh 46%.
Screening COc1ccc2c(c1)c(=O)oc1c(C)c(OC(C)C(=O)N[C@@H](Cc3c[nH]c4ccc(O)cc34)C(=O)O)ccc12 (stereo not given in full) returned JMJD2A Tudor inh inconclusive, HP1b binding inh 6%, Sfp PPTase inh 0% and BAZ2B inh 50µM*.
Screening COC(=O)c1cccc(N(C(=O)c2ccco2)C(C(=O)NC2CCCC2)c2ccc(N3CCOCC3)cc2)c1 (stereo not given) returned JMJD2A Tudor inh -23%, G9a inh 1%, HP1b binding inh -10%, Sfp PPTase inh 15% and BAZ2B inh -6%.
`CSc1ccccc1C(=O)NCc1cccnc1` gave JMJD2A Tudor inh -20%, G9a inh inconclusive, HP1b binding inh 25%, Sfp PPTase inh 8% and BAZ2B inh -2%.
For CCn1c(SCC(=O)Nc2nc(-c3ccccc3)cs2)nnc1-c1ccccc1 the results were JMJD2A Tudor inh -23%, G9a inh inconclusive, HP1b binding inh 6%, Sfp PPTase inh -1% and BAZ2B inh -32%.
O=C(O)c1ccccc1Sc1ccccc1S(=O)(=O)NC1CCCCC1 was read as JMJD2A Tudor inh 7%, HP1b binding inh 25%, Sfp PPTase inh 7% and BAZ2B inh -4%.
